Source: PubChem BioAssay (National Center for Advancing Translational Sciences (NCATS))
Most compounds without a hit are left out; they make up all but 3.5% or so of the library.
NS1 inh: influenza NS1 inhibition; Potency, µM (top dose mostly 46.1 µM); hit rate 0.4% among 270,000; calls by dose curve; also: actives are rising curves; nearly all actives have a fitted effect of over 50% in size
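Recovery from NS1-induced slow growth read by OD600 in budding yeast switched to galactose assay medium (pH 6.0, -URA) at 1:100 dilution. Compound 23 nl per well; the matching strain lacking NS1 serves as control.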
TbPYK inhibitor: inhibitors of Trypanosoma brucei pyruvate kinase; hit rate 0.12% among 410,000; Potency, µM (titrated, usually from 76.8 µM), hits mostly inhibitors; Q57TT1; TbPYK enzyme, Kinase-Glo Plus ATP luminescence, 45 min; AID 624173; also: nearly all actives have a fitted effect of over 50% in size
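Readout: single end-point luminescence (Kinase-Glo Plus, 10 min). Reaction conditions were TbPYK/substrate plus 130 uM ADP, 45 min at RT, pH 7.2 TEA buffer. No-enzyme wells served as controls, and data were normalized before concentration-response fitting.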
Sm TGR block: blocks Schistosoma mansoni thioredoxin glutathione reductase; Q962Y6; purified TGR, DTNB reduction, TNB absorbance 405 nm; Potency, µM (series often up to 114 µM), most hits filed as inhibitors; hit rate 3% among 360,000; AID 485364; also: nearly all actives have a fitted effect of over 60% in size
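First, TGR (20 nM dispensed) and NADPH were mixed with compound. Second, a 15 min room-temperature incubation followed. Third, further NADPH and then DTNB were added to start the reaction. Finally, TNB absorbance was monitored kinetically.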
LmPK inh: blocks Leishmania mexicana pyruvate kinase activity; Q27686; purified LmPK, Kinase-Glo ATP luminescence, 1 h; Potency, µM (highest dose often 57.5 µM), hits mostly inhibitors; hit rate 0.37% among 290,000; AID 1721
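Screened at intermediate enzyme activity to detect both inhibitors and activators: LmPK at 0.1 nM, with a 0.5 nM enzyme column as activation reference. PEP 0.5 mM, ADP 0.1 mM; ATP detected by luminescence after 1 h.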
RE007 growth inh: less growth of the S. pombe RE007 Vpr strain. S. pombe RE007 Vpr strain, BacTiter-Glo ATP luminescence, 24 h. Potency, µM (top dose mostly 92.2 µM), most hits filed as inhibitors. hit rate 0.21% among 360,000; active = well fitted falling curve with a large enough effect; inconclusive = small, poorly fitted or top-dose-only effect; inactive = no such curve, though single readings can be large or run the other way; also: nearly all actives have a fitted effect of over 50% in size
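Fission yeast RE007 carrying one integrated HIV-1 vpr copy, seeded at OD 0.01 in PMG+AL medium with 23 nL pinned compound. Grown 24 h at 30 degrees; viability read by BacTiter-Glo luminescence after 5 min.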
Giardia FBPA inh: inhibitors of Giardia lamblia fructose-1,6-bisphosphate aldolase. purified Giardia FBPA. Potency, µM (titrated, usually from 59.6 µM), usual class: inhibitors. hit rate 0.71% among 290,000; also: nearly all actives have a fitted effect of over 55% in size
Target sequence (A8B2U2 whole entry, looked up): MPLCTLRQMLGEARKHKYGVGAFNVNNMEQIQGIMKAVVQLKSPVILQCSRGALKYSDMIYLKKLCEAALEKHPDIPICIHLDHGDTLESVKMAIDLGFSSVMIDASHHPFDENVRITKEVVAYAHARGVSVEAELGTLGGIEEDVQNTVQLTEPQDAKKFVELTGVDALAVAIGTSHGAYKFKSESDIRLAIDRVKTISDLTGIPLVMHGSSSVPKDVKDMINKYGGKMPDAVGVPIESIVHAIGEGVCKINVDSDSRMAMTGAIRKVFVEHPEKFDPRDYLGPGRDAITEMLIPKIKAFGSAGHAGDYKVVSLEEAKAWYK
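Giardia FBPA (40 nM reagent) was preincubated 10 min at RT with compound (up to 57.5 uM final), then substrate plus GAPDH/TPI/NAD/arsenate coupling system with diaphorase/resazurin was added; resorufin fluorescence (525/598 nm) was read after 20 min.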
Hits are given with their value; - = inactive; ? = inconclusive; . = no result shown; [ ] = another dose, or the depositor's remark. Unless noted, calls follow the shape of the dose curve; as a rule, active = well fitted curve in the direction sought with a large enough effect; inconclusive = small, poorly fitted or top-dose-only effect, or another doubt; inactive = no such curve, though single readings can be large; an effect the other way counts as inactive or inconclusive.

SMILES	NS1 inh	TbPYK inhibitor	Sm TGR block	LmPK inh	RE007 growth inh	Giardia FBPA inh
C/C(CC(=O)NC1CCCC1)=N\NC(=O)Cc1cccs1	-	-	-	-	-	-
CCOC(=O)C(NC(=O)CC)(Nc1sc(C)c(CC)c1C#N)C(F)(F)F (stereo not given)	-	-	50.1µM	-	-	-
O=C(CCOc1ccccc1)Nc1ccccc1[N+](=O)[O-]	.	-	?	-	-	-
CCOC(=O)CC(=O)CSc1ccc2nnc(-c3cccc(F)c3)n2n1	-	-	-	-	-	-
CC(=O)c1cccc(S(=O)(=O)NCC(C)(C)N2CCOCC2)c1	-	-	40µM	-	-	-
Cc1ccc(-c2nn(-c3cccc(F)c3)cc2CN2CCN(c3ccccn3)CC2)o1	-	-	?	-	-	-
COc1ccc(Cc2c3cc(OC)c(OC)cc3cc[n+]2C)cc1OC	-	?	12.6µM	-	-	?
CCOC(=O)/C(C#N)=C/C1=C(N2CCOCC2)CC(C)(C)OC1	-	-	28µM	-	-	-
COc1ccc(N2CCN(S(=O)(=O)c3c(C)[nH]c(=O)[nH]c3=O)CC2)cc1	.	-	-	.	.	.
Cc1ccc(C(=O)CSc2nnc(-c3ccco3)n2CC2CCCO2)cc1 (stereo not given)	-	-	20µM	-	-	-
CC(=O)C1=C(c2ccc(Cl)c(Cl)c2)N(C(C)=O)n2cnnc2S1	.	-	10µM	.	.	.
Cc1cc(C)n(C2=NS(=O)(=O)c3ccccc32)n1	-	-	-	13µM	-	-
Cc1ccsc1/C=N/n1c(-c2ccco2)n[nH]c1=S	-	-	-	-	-	.
COc1ccc(CNCc2ccc3c(c2)n(C)c(=O)n3C)cc1	.	-	-	.	.	.
Cn1c(=O)c2c(nc(N/N=C\c3ccccc3C(=O)O)n2C)n(C)c1=O	-	.	.	.	.	.
Cc1oc(-c2ccccc2F)nc1CS(=O)(=O)CC(=O)NC1CCCC(C)C1C (stereo not given)	-	-	-	-	-	.
CCCCN=C1NN=C(c2ccc3c(c2)OCCO3)CS1	.	?	-	-[11.5 µM]	-	-
COc1ccc(C(=O)Oc2cccc3cccnc23)cc1S(=O)(=O)N1CCOCC1	-	-	-	-	31.6µM	-
Cn1c2ccccc2c2ccc3c(c21)C(=O)C=CC3=O	.	22.4µM	.	.	-	.
O=C(CC1C(=O)NCCN1Cc1ccc(Cl)c(F)c1)NC1CCCCC1 (stereo not given)	?	-	-	-	-	.
CC(/C=C/c1ccco1)=N/NC(=O)c1ccc(C)nc1	-	-	45µM	-	-	-
S=c1[nH]nc(-c2cccnc2)n1Cc1ccccc1	-[9.22 µM]	?	-	?	-	-
COc1ccc(-c2n[nH]c(=S)n2C2CCCCC2)cc1	-	?	89µM	4.5µM	-	-
O=C(c1ccco1)N1CCN(C(=O)c2sccc2-c2ccccc2)CC1	-	-	40µM	-	-	-
COC(=O)C1=C(C)N(Cc2ccco2)C(=O)C1	-	-	17.8µM	-	-	-
SMILES	NS1 inh	TbPYK inhibitor	Sm TGR block	LmPK inh	RE007 growth inh	Giardia FBPA inh
CN(C)CCN(C(=O)c1ccc(C(=O)c2ccccc2)cc1)c1nc2cc3c(cc2s1)OCCO3	-	-	-	-	-	-
CN(C)c1c([N+](=O)[O-])cc(N2C(=O)C=CC2=O)cc1[N+](=O)[O-]	.	7.94µM	.	.	-	.
c1ccc(C2CC3CC(c4ccco4)N2O3)cc1 (stereo not given)	-	-	35µM	-	-	-
CCc1cccc(NC(=O)C(c2ccccc2)N2Cc3ccccc3C2=O)c1 (stereo not given)	.	-	-	.	.	.
CN(C)S(=O)(=O)c1cccc(C(=O)NCc2ccco2)c1	?	-	45µM	-	-	-
CCOC(=O)OCC1OC(C#Cc2ccccc2)C=CC1OC(=O)OCC (stereo not given)	.	.	.	.	.	-[12.9 µM]
COCC(C)NC(=S)Nc1ccccc1[N+](=O)[O-] (stereo not given)	.	-	40µM	-	-	-
CC1CCN(C(=O)c2[nH]cnc2C(=O)Nc2ccon2)CC1	.	-	39.8µM	.	-	.
S=C1SCN(C2CCCCCCCCCCC2)CN1C1CCCCCCCCCCC1	-	.	.	.	.	.
O=C(CC1C(=O)NCCN1Cc1ccccc1C(F)(F)F)NC1CCCC1 (stereo not given)	-	-	40µM	-	-	-
CC(=O)N1CCc2c(sc3c2c(=O)n(-c2cc(Cl)ccc2C)c(=O)n3Cc2ccccc2F)C1	.	-	-	.	.	.
Cc1ccc2nc3c(nc2c1C)C(O)=C3O	-	-	7.9µM	-	-	-
COc1ccc(-n2ncc(C(=O)NCc3ccco3)c2C2CCN(C(=O)OC(C)(C)C)CC2)cc1	.	-[15.4 µM]	-	.	.	.
CCOC(=O)C(C)Sc1nnc2ccc3ccccc3n12 (stereo not given)	.	-	-	.	.	.
CC1CCC(C(C)C)C2=C1C(C#N)(C#N)C(C#N)(C#N)C(c1ccccc1)N2 (stereo not given)	-	-	5µM	-	-	-
Cc1ccc(S(=O)(=O)c2nc(S(C)(=O)=O)sc2N2CCC(C)CC2)cc1	-	-	1.8µM	-	-	.
COc1cc(C2C(C#N)=C(N)N(c3ccc(F)cc3)C3=C2S(=O)(=O)CC3)ccc1O (stereo not given)	.	?	45µM	-	-	?
Cc1cc(C)c(-c2csc(NC(=O)C3=COCCO3)n2)cc1C	.	-	-	.	13µM	.
C/C(=N\O)c1cccc(Br)c1	-	-	-	-	-	-
COc1cc2cc(C(=O)NCCc3ccccc3)[nH]c2cc1OC	-	-	89µM	-	-	-
O=C(NCC(c1cccs1)S(=O)(=O)c1cccs1)c1ccccc1F (stereo not given)	.	-	?	.	.	.
COc1ccc(C2C=C(c3ccc(Cl)cc3)Nc3nc(NC(C)=O)nn32)cc1 (stereo not given)	-	.	?	-	.	-
Cc1cccc(-c2ccc3ncnc(NCc4cc(C)cs4)c3c2)c1	.	.	-	.	.	.
